Results with a measured potency or affinity are listed apart.
Columns and labels:
Klebsiella pneumoniae = settings: Concentration 20 uM; ASSAY_TEST Inhibition of Bacterial Growth; detection method Absorption (OD600); MEDIA CAMHB; plate type 384well; NBS; CORNING #3640; time 18 hr
Candida albicans = settings: 20 µM
Cryptococcus neoformans = settings: Concentration 20 uM; ASSAY_TEST Inhibition of Fungal Growth; detection method Resazurin; Absorption (OD600-OD570); plate type 384well; NBS; CORNING #3640

Structure (SMILES)	Inhibition (Klebsiella pneumoniae) [%]	Inhibition (Candida albicans) [%]	Inhibition (Cryptococcus neoformans) [%]
COc1ccc(OC)c(C(O)CNC(=O)CN)c1.Cl (stereo not given) [MIDODRINE HYDROCHLORIDE]	8.37	2.18	-10.49
CC(C)NCC(O)COc1ccc(COCCOC(C)C)cc1.CC(C)NCC(O)COc1ccc(COCCOC(C)C)cc1.O=C(O)/C=C/C(=O)O (stereo not given) [BISOPROLOL FUMARATE]	12.19	0.23	-4.67
COc1cc(C)c(/C=C/C(C)=C/C=C/C(C)=C/C(=O)O)c(C)c1C [ACITRETIN]	7.64	3.07	-7.56
NS(=O)(=O)c1cc2c(cc1Cl)N=CNS2(=O)=O [CHLOROTHIAZIDE]	4.1	4.39	-0.92
COc1cc(C(=O)NC2CCCNC2)cc(OC)c1OC (stereo not given) [TROXIPIDE]	14.93	5.32	0.51
CC(C)(C(=O)O)c1ccc(C(O)CCCN2CCC(C(O)(c3ccccc3)c3ccccc3)CC2)cc1.Cl (stereo not given) [FEXOFENADINE HYDROCHLORIDE]	13.11	1.18	-7.41
O=C1CCC(N2C(=O)c3ccccc3C2=O)C(=O)N1 (stereo not given) [THALIDOMIDE]	3.28	3.62	-0.8
CCCCc1nc(Cl)c(CO)n1Cc1ccc(-c2ccccc2-c2nnn[n-]2)cc1.[K+] [LOSARTAN POTASSIUM]	7.23	5	-3.04
Cl.O=C(O)/C=C/c1ccc(Cn2ccnc2)cc1	3.67	3.2	-5.32
CCN(CC)CCNC(=O)c1cc(Cl)c(N)cc1OC.Cl	10.19	3.69	-1.39

From ChEMBL document CHEMBL4513141, “CO-ADD screening of NIH (USA) - Clinical Collection” (2021)
